Holding throughout (conditions): mRNA level, 48 h; actives raise or lower the signal
Read-out in assay [1]: Glutamate-cysteine ligase catalytic (GCLC), GCLC (gene 2729)
The experiment in a line: LTEA_HepaRG_GCLC: Life Technologies and Expression Analysis (LTEA) Assay for Glutamate-cysteine ligase catalytic (GCLC) using HepaRG (AID 2283498). In a few lines: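 Oxidative-stress marker GCLC is measured as mRNA change in human HepaRG liver cells after 48 h chemical treatment in 0.5% DMSO, eight concentrations from 100 uM. Activity is fitted bidirectionally against vehicle.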

Read-out in assay [2]: growth arrest and DNA damage 45 (GADD45G), GADD45G (gene 10912)
The experiment in a line: LTEA_HepaRG_GADD45G: Life Technologies and Expression Analysis (LTEA) Assay for growth arrest and DNA damage 45 (GADD45G) using HepaRG (AID 2283499). In a few lines: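 Gain or loss of GADD45G mRNA, quantified by TaqMan qRT-PCR against three housekeeping genes, is fitted in both directions relative to 0.5% DMSO. Human HepaRG cultures receive test chemical for 48 h at up to 100 uM.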

Read-out in assay [3]: Glutamate-cysteine ligase regulatory (GCLM), GCLM (gene 2730)
The experiment in a line: LTEA_HepaRG_GCLM: Life Technologies and Expression Analysis (LTEA) Assay for Glutamate-cysteine ligase regulatory (GCLM) using HepaRG (AID 2283500). Summed up: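 HepaRG, 48 h dosing, 100 uM top, half-log x8, 0.5% DMSO vehicle. Readout: GCLM mRNA by TaqMan qRT-PCR, housekeeping-normalized (ACTB/GAPDH/POLR2A). Curves fit bidirectionally vs DMSO baseline.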

Read-out in assay [4]: Glutathione S-transferase M3 (GSTM3), GSTM3 (gene 2947)
The assay can be described thus: LTEA_HepaRG_GSTM3: Life Technologies and Expression Analysis (LTEA) Assay for Glutathione S-transferase M3 (GSTM3) using HepaRG (AID 2283501). Summed up: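 HepaRG, plated 48 h, then serum-free induction medium; test chemical 48 h, duplicate; 100 uM top, half-log x8, 0.5% DMSO. Read-out: GSTM3 mRNA (TaqMan qRT-PCR, Fluidigm array). Bidirectional fit vs DMSO.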

Read-out in assay [5]: Heat shock 70 kDa protein 1 (HSPA1A), gene 3303
The experiment in a line: LTEA_HepaRG_HSPA1A: Life Technologies and Expression Analysis (LTEA) Assay for Heat shock 70 kDa protein 1 (HSPA1A) using HepaRG (AID 2283502). Summed up: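 HepaRG, 48 h exposure, 8-pt half-log CRC from 100 uM in 0.5% DMSO, duplicates. Readout: TaqMan qRT-PCR of HSPA1A mRNA, housekeeping-normalized (ACTB/GAPDH/POLR2A). Bidirectional fit vs 0.5% DMSO baseline.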

Read-out in assay [6]: Hypoxia-inducible factor 1-alpha (Homo sapiens) (UniProt Q16665)
The assay can be described thus: LTEA_HepaRG_HIF1A: Life Technologies and Expression Analysis (LTEA) Assay for Hypoxia-inducible factor 1 (HIF1A) Trancription factor using HepaRG (AID 2283503). Summed up: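 Gain- or loss-of-signal HIF1A mRNA changes are fitted against a DMSO baseline. HepaRG cultures receive eight concentrations, highest 100 uM, for 48 h in serum-free induction medium with 0.5% DMSO.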

Read-out in assay [7]: 3-Hydroxy-3-Methylglutaryl-CoA Synthase 2 (HMGCS2), HMGCS2 (gene 3158)
The experiment in a line: LTEA_HepaRG_HMGCS2: Life Technologies and Expression Analysis (LTEA) Assay for 3-Hydroxy-3-Methylglutaryl-CoA Synthase 2 (HMGCS2) using HepaRG (AID 2283504). In a few lines: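 HepaRG, plated 48 h then switched to serum-free induction media; cmpd 8-pt, max 100 uM, 1/2-log, 0.5% DMSO, n=2, 48 h. HMGCS2 mRNA by Fluidigm TaqMan qRT-PCR, ACTB/GAPDH/POLR2A norm; bidirectional fit vs DMSO.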

Read-out in a further assay: HGF (gene 3082)
The assay can be described thus: LTEA_HepaRG_HGF: Life Technologies and Expression Analysis (LTEA) Assay for Hepatocyte Growth Facto (HGF) using HepaRG (AID 2283505). Summed up:
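Read-out is HGF transcript level by qRT-PCR, normalized to three housekeeping genes, fitted bidirectionally against 0.5% DMSO vehicle. Human HepaRG cells received test chemicals for 48 h at up to 100 uM.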

Read-out in assay [8]: Insulin Like Growth Factor 1 (IGF1), IGF1 (gene 3479)
The experiment in a line: LTEA_HepaRG_IGF1: Life Technologies and Expression Analysis (LTEA) Assay for Insulin Like Growth Factor 1 (IGF1) using HepaRG (AID 2283506). In a few lines: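 qRT-PCR readout of IGF1 mRNA, normalized to three housekeeping genes, after 48 h chemical exposure of HepaRG cells. Concentrations: 8-point half-log series, top 100 uM, 0.5% DMSO vehicle. Gain or loss fitted against DMSO baseline.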

Read-out in assay [9]: Intercellular Adhesion Molecule 1 (ICAM1), ICAM1 (gene 3383)
The assay can be described thus: LTEA_HepaRG_ICAM1: Life Technologies and Expression Analysis (LTEA) Assay for Intercellular Adhesion Molecule 1 (ICAM1) using HepaRG (AID 2283507). In a few lines:
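Readout is qRT-PCR mRNA level, normalized to three housekeeping genes and fitted bidirectionally against 0.5% DMSO vehicle. Human HepaRG cultures received compound for 48 h, top concentration 100 uM with half-log dilutions.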

Read-out in assay [10]: Interleukin 6 (IL6), IL6 (gene 3569)
The experiment in a line: LTEA_HepaRG_IL6: Life Technologies and Expression Analysis (LTEA) Assay for Interleukin 6 (IL6) using HepaRG (AID 2283509). Summed up: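 Changes in IL6 mRNA, up or down relative to 0.5% DMSO controls, were derived from concentration-response curves in human HepaRG cells treated for 48 h at up to 100 uM, with ACTB, GAPDH and POLR2A as normalizers.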

Read-out in assay [11]: Interleukin 6 Receptor (IL6R), IL6R (gene 3570)
The experiment in a line: LTEA_HepaRG_IL6R: Life Technologies and Expression Analysis (LTEA) Assay for Interleukin 6 Receptor (IL6R) using HepaRG (AID 2283510). In a few lines: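 HepaRG, 48 h exposure, 8-pt half-log series, top 100 uM, 0.5% DMSO vehicle, duplicates. Read-out: TaqMan qRT-PCR of IL6R transcript, housekeeping-gene normalized. Gain or loss fitted relative to DMSO baseline.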

Read-out in assay [12]: Potassium channel subfamily K member 1 (KCNK1), KCNK1 (gene 3775)
The experiment in a line: LTEA_HepaRG_KCNK1: Life Technologies and Expression Analysis (LTEA) Assay for Potassium channel subfamily K member 1 (KCNK1) using HepaRG (AID 2283511). Summed up: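 Human HepaRG cultures receive test chemicals for 48 h in 0.5% DMSO, top concentration 100 uM with half-log dilutions. Induction or suppression of KCNK1 mRNA relative to DMSO is derived by bidirectional fitting of qRT-PCR data.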

Read-out in assay [13]: Keratin 19 (KRT19), KRT19 (gene 3880)
The experiment in a line: LTEA_HepaRG_KRT19: Life Technologies and Expression Analysis (LTEA) Assay for Keratin 19 (KRT19) using HepaRG (AID 2283512). In a few lines: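 KRT19 transcript levels, measured by Fluidigm qRT-PCR against three housekeeping genes, are fitted for gain or loss of signal relative to DMSO. Human HepaRG cells receive test chemicals (top 100 uM, half-log steps, 0.5% DMSO) for 48 hours.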

Read-out in assay [14]: JUN Transcription Factor, JUN (gene 3725)
The assay can be described thus: LTEA_HepaRG_JUN: Life Technologies and Expression Analysis (LTEA) Assay for JUN Transcription Factor using HepaRG (AID 2283513). In a few lines: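 HepaRG, 48 h exposure, 8-pt half-log series top 100 uM, 0.5% DMSO, duplicate. JUN mRNA by qRT-PCR (Fluidigm), housekeeping-normalized (ACTB/GAPDH/POLR2A); bidirectional curve fit vs DMSO baseline.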

Read-out in assay [15]: Lipase C (LIPC), LIPC (gene 3990)
The assay can be described thus: LTEA_HepaRG_LIPC: Life Technologies and Expression Analysis (LTEA) Assay for Lipase C (LIPC) using HepaRG (AID 2283514). In a few lines:
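In this multiplexed gene-expression screen, human HepaRG cultures received test chemicals for 48 h across eight concentrations with 100 uM highest, in duplicate. Values reflect LIPC mRNA induction or suppression versus DMSO vehicle, from normalized qRT-PCR.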

Read-out in assay [16]: MicroRNA 122 (MIR122), gene 406906
The experiment in a line: LTEA_HepaRG_MIR122: Life Technologies and Expression Analysis (LTEA) Assay for MicroRNA 122 (MIR122) using HepaRG (AID 2283516). Also: the transcript read is the microRNA miR-122. Summed up:
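qRT-PCR read-out (TaqMan, Fluidigm array), normalized to three housekeeping genes; HepaRG cells dosed 48 h at 8 concentrations up to 100 uM in 0.5% DMSO, duplicate; gain or loss fitted against DMSO baseline.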

Read-out in assay [17]: matrix metalloproteinase-10 (MMP10), MMP10 (gene 4319)
The experiment in a line: LTEA_HepaRG_MMP10: Life Technologies and Expression Analysis (LTEA) Assay for matrix metalloproteinase-10 (MMP10) using HepaRG (AID 2283517). Summed up:
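In differentiated HepaRG cultures kept in 0.5% DMSO, test chemicals act for 48 h over an eight-point range with a top dose of 100 uM. Expression is then quantified by TaqMan RT-PCR against ACTB, GAPDH and POLR2A.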

Read-out in assay [18]: Insulin-like growth factor-binding protein 1 (IGFBP1), IGFBP1 (gene 3484)
The assay can be described thus: LTEA_HepaRG_IGFBP1: Life Technologies and Expression Analysis (LTEA) Assay for Insulin-like growth factor-binding protein 1 (IGFBP1) using HepaRG (AID 2283508). In a few lines:
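Thawed HepaRG cells are plated for 48 h, switched to serum-free induction medium, then dosed in duplicate for another 48 h (100 uM top, half-log steps). Lysates in RLT go to qRT-PCR, and gain or loss of signal is fitted relative to vehicle.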

Read-out in assay [19]: Lipoprotein lipase (LPL), LPL (gene 4023)
The assay can be described thus: LTEA_HepaRG_LPL: Life Technologies and Expression Analysis (LTEA) Assay for Lipoprotein lipase (LPL) using HepaRG (AID 2283515). In a few lines: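 Concentration-response testing used half-log steps from 100 uM in 0.5% DMSO on human HepaRG cells, 48 h, duplicate wells. Phenobarbital 1 mM served as induction control; LPL mRNA was normalized to ACTB, GAPDH, POLR2A.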

The source made the active and inactive calls. The calls were made as follows: active = hit-call score of the fitted dose curve at least 0.9, where 1 is the maximum; inactive = score below 0.9.

Sequence of Hypoxia-inducible factor 1-alpha (Homo sapiens) (Q16665 whole entry, looked up): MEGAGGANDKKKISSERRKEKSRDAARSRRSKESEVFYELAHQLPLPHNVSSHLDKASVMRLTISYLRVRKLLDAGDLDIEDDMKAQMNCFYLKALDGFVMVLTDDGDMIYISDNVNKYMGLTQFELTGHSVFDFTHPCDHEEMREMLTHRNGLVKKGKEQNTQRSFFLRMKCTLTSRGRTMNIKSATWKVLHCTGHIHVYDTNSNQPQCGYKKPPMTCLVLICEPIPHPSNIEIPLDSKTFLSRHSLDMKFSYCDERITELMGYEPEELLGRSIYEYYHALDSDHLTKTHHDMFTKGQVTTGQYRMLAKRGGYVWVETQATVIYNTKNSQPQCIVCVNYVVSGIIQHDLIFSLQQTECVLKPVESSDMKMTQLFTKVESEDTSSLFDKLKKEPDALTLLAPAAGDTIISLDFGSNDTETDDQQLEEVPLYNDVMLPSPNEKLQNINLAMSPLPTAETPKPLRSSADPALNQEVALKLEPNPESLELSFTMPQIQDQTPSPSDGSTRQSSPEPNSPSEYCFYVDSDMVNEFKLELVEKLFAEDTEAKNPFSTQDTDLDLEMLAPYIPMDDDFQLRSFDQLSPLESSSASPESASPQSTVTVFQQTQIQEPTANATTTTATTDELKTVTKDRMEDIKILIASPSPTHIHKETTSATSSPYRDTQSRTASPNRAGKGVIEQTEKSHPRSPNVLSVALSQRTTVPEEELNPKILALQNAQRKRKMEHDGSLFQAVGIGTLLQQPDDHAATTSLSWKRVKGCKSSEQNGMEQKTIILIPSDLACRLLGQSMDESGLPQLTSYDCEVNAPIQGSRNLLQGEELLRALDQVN

As for `C=CC1(C)OC(=O)N(c2cc(Cl)cc(Cl)c2)C1=O` (configuration not stated), the outcome in assay [1], in assay [2], in [3], in assay [4], in [5] and in [6] was inactive. For the same compound, the result (in assay [7]; with HGF (gene 3082); in assay [8]; in [9]; in assay [10]; in assay [11]) was inactive. In addition, the result in assay [12], in assay [13], in assay [14], in assay [15], in assay [16] and in assay [17] was inactive.
On to `CCOP(=S)(OCC)SCn1c(=O)oc2cc(Cl)ccc21`, for which the compound was classed as inactive in assay [1], in assay [2], in assay [3], in assay [4], in assay [5] and in assay [6]. Moreover, the compound was called inactive (in assay [7]; with HGF (gene 3082); in [9]; in assay [18]; in assay [10]; in [11]). The outcome in assay [12], in assay [14], in assay [15] and in assay [17] was inactive.
In the case of `COc1ccc(C(c2ccc(OC)cc2)C(Cl)(Cl)Cl)cc1`, the concentration at half-maximal activity (AC50) in assay [1] is 76.3 µM (active); in [2], 56.2 µM (active); in assay [3], 49.8 µM (active); in [5], 29.8 µM (active); in assay [7], 91.8 µM (active); in [8], 56.5 µM (active). In addition, the concentration at half-maximal activity (AC50) is 74.2 µM (active) in assay [13], 85.8 µM (active) in assay [15] and 76.6 µM (active) in assay [19]. In addition, the outcome (in [4]; in [6]; in the assay with HGF (gene 3082); in assay [9]; in assay [10]; in [11]) was inactive. The compound was classed as inactive in [12], in assay [14] and in assay [17].

As usually defined, the AC50 is the concentration at which the activity in the assay is half-maximal.

(Values after PubChem BioAssay (EPA / NIEHS).)
